In PubChem BioAssay (NCATS):
Results filed as inconclusive are left out. Calls of active or inactive are those of the source. Unless noted, the call rests on the fitted dose curve; in most records, active means well fitted curve in the direction sought with a large enough effect; inconclusive means small, poorly fitted or top-dose-only effect, or another doubt; inactive means no such curve, though single readings can be large; an effect the other way counts as inactive or inconclusive.

Experiments:
[1] = qHTS for Inhibitors of Plasmodium falciparum (DD2) proliferation (AID 504314);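 further: parasite DNA measured by SYBR Green fluorescence after red cell lysis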
In short: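 Normalization used 0.29 uM artemisinin as full inhibition and DMSO as baseline. Parasitized erythrocytes were exposed to compounds for 72 h (37C, 5% CO2), then lysed with saponin/Triton buffer containing SYBR Green I.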

[2] = qHTS for Inhibitors of Plasmodium falciparum (GB4) proliferation (AID 504315); further: nearly all actives have a fitted effect of over 50% in size
In short: (§1)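 Parasite growth measured as SYBR Green DNA fluorescence (ex 485, em 535 nm) after overnight lysis following 72 h culture at 37 °C, 0.3% parasitemia, 2.5% hematocrit. Values normalized against DMSO and 0.29 uM artemisinin controls, with plate-stack correction.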

[3] = qHTS for Inhibitors of Plasmodium falciparum (7G8) proliferation (AID 504316); further: series mostly up to about 6.7 µM; nearly all actives have a fitted effect of over 65% in size
In short: as §1

[4] = qHTS for Inhibitors of Plasmodium falciparum (HB3) proliferation (AID 504318); further: nearly all actives have a fitted effect of over 60% in size
In short: as §1

[5] = qHTS for Inhibitors of Plasmodium falciparum (CP250) proliferation (AID 504320)
In short: as §1

[6] = molecular target: Atrial natriuretic peptide receptor 1 (Homo sapiens) (UniProt P16066); test: Natriuretic polypeptide receptor (hNpr1) antagonism - Pilot CMLD screen (AID 1347052; calls by dose curve;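 further: HEK293 cells with hNpr1 stimulated by hNppA peptide at 0.1 nM; cGMP level read as GloSensor luciferase luminescence after agonist stimulation; series mostly up to about 9.2 µM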)

Measured: Potency

Chain of Atrial natriuretic peptide receptor 1 (Homo sapiens) (P16066 whole entry, looked up): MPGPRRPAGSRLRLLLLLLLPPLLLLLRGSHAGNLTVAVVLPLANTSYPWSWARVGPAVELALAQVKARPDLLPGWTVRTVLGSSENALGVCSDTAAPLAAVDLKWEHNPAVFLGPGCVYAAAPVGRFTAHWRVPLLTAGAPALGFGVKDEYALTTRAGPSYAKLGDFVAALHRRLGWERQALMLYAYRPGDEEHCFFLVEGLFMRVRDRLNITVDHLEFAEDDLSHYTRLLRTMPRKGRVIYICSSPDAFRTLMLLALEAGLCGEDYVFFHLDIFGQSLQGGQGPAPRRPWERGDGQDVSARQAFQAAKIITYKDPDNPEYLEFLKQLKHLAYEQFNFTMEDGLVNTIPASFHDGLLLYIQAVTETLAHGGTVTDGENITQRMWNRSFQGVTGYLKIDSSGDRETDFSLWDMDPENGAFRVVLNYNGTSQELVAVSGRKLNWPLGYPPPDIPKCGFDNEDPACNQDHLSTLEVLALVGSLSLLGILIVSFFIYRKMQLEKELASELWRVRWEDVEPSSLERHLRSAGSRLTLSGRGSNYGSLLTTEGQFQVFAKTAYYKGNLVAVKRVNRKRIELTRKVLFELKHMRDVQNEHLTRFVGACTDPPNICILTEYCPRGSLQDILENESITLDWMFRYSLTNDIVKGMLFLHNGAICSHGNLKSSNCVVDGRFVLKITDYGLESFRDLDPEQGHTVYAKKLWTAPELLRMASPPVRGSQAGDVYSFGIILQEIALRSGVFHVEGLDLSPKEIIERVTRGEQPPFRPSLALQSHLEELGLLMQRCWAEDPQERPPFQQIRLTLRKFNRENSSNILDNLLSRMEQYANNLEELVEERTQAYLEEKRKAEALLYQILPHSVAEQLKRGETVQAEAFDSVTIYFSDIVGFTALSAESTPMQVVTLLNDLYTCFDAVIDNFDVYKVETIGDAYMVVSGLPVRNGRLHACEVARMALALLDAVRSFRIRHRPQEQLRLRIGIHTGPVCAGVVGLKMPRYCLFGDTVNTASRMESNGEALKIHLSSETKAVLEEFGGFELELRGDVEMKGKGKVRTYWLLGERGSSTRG

COC(=O)[C@H]1[C@H](C)[C@@]2(O)c3ccccc3N(C)[C@@]1(C)[C@H]2O
inactive: all assays above

CCN1C(=NCCc2cccnc2)NC(c2ccccc2)C(C(=O)OC)=C1C (configuration not stated)
inactive: all assays above

CC(=O)OC[C@H]1O[C@H](C#CC(C)(C)C)C=C[C@H]1OC(C)=O
inactive: all assays above

C=COC[C@@H]1CN2[C@H](c3ccc(Br)cc3)[C@H](C)CC[C@H]2C(=O)O1
inactive: all assays above

C=C1C2c3ccccc3C(CC2(C)O[Si](C)(C)C)N1C(=O)OC (configuration not stated)
inactive: all assays above

C[C@H]1C(C(=O)N2CCCC2)=Cc2[nH]c(=O)[nH]c2C=C1c1ccccc1
inactive: all assays above

O=C1OC2(CCCCC2)CC2=C1[C@H]1O[C@](c3ccsc3)(Cc3c1ccc1ccccc31)O2
inactive: all assays above

CCCC[C@]12Cc3cc(C#N)ccc3[C@H](O1)c1c(c3cc(F)ccc3oc1=O)O2
inactive: all assays above

C[C@@H]1C=CCCO[C@]12C(=O)Nc1ccc(O)cc12
inactive: all assays above

CC(=O)OC[C@H]1O[C@H](CC=NOCC[C@@H]2C=C[C@@H](OC(C)=O)[C@@H](COC(C)=O)O2)C=C[C@@H]1OC(C)=O
inactive: all assays above

COC(=O)C1=C[C@@H]([C@@H](C)[C@H](OC)c2ccccc2Br)[C@@H]2OCC[C@H]12
inactive: all assays above

CC1=CC[C@@H](COc2ccccc2)O[C@@]2(C1)C(=O)Nc1cccc(Br)c12
inactive: all assays above

O=C(NN=C1C[C@@H](O)[C@H](O)[C@H]2[C@@H]3C(=O)N(C[C@@H]4CCCO4)C(=O)[C@@H]3CC[C@@H]12)OCc1ccccc1
inactive: all assays above

CCN1C(=O)NC(c2ccc(Br)cc2)C(C(C)=O)=C1C (configuration not stated)
inactive: all assays above

c1ccc(-c2nc(-c3ccccc3)c(Nc3ccc4ccccc4c3)o2)cc1
inactive: all assays above

CCO[C@@H]1C[C@@]1(C=C[C@@H](C)[C@H](OC)c1ccccc1Br)C(=O)OC
inactive: all assays above

CCCCOC(OCCCC)C(O)CSc1ccc2ccccc2c1 (configuration not stated)
inactive: all assays above

C=C(CCN1C=C(C(C)=O)C(c2ccccc2)NC1=O)c1ccccc1 (configuration not stated)
inactive: all assays above

CCOC(=O)NN=C1C[C@@H](O)[C@@H](O)[C@@H]2[C@H]3C(=O)N(c4cccc(Oc5ccccc5)c4)C(=O)[C@@H]3CC[C@@H]12
inactive: all assays above

COC(=O)[C@H](Cc1ccccc1)NC(=O)O[C@@H]1C(=O)c2cc(OC)ccc2O[C@H]1c1ccc(OC)c(Br)c1
inactive: all assays above

COCCN1C(=NCCc2cccnc2)NC(c2ccccc2)C(C(=O)OC)=C1C (configuration not stated)
inactive: all assays above

CC1(C)O[C@@H](C(O)(c2cc(C(F)(F)F)cc(C(F)(F)F)c2)c2cc(C(F)(F)F)cc(C(F)(F)F)c2)[C@H](C(O)(c2cc(C(F)(F)F)cc(C(F)(F)F)c2)c2cc(C(F)(F)F)cc(C(F)(F)F)c2)O1
inactive: all assays above

C#CCCCON=C1C[C@@H](O)[C@H](O)[C@H]2[C@@H]3C(=O)N(C[C@@H]4CCCO4)C(=O)[C@@H]3CC[C@@H]12
inactive: all assays above

COCCN1C(=O)C2=C(C1=O)C1N(C)c3ccccc3[C@@]13C[C@@H](CO)N(C(=O)CCC(=O)OC)C3=N2 (some centres not stated)
inactive: all assays above

C(#C[C@@H]1C=C[C@H]2OC(c3ccccc3)OC[C@H]2O1)c1ccccc1 (some centres not stated)
inactive: all assays above

CCOC(=O)C(C)=NNC(C)=O
inactive: all assays above

CCN1C(=O)NC(c2cccc(C(F)(F)F)c2)C(C(=O)OC)=C1C (configuration not stated)
inactive: all assays above

CC[C@H](C)[C@@H](NC(=O)O[C@H]1C(=O)c2cc(OC)ccc2O[C@@H]1c1ccc(OC)c(Br)c1)C(=O)OC
inactive: all assays above

Cc1cc(C)cc(CO[C@H]2C=C[C@@H](c3ccccc3)O[C@H]2CO)c1
inactive: all assays above

COc1ccc(-c2nc(-c3ccccc3)oc2NC(C)c2ccccc2)cc1 (configuration not stated)
inactive: all assays above

CCC(=O)OC1(C)C(=O)C=C2C=C(c3ccc(C#N)cc3)OC=C2C1=O (configuration not stated)
inactive: all assays above

CCCCC1=CC2=C(c3ccco3)C(=O)C(C)(OC(=O)c3ccc(OC)cc3)C(=O)C2=CN1CCCN(CC)CC (configuration not stated)
inactive: all assays above

CC[C@H](C)[C@@H](NC(=O)O[C@@H]1C(=O)c2ccc(OC)cc2O[C@H]1c1ccc2c(c1)OCO2)C(=O)OC
inactive: all assays above

CCOC(=O)C1(C(=O)OCC)Cc2ccc(C(C)=O)cc2C1
inactive: all assays above

CC1=CC[C@@H](C)O[C@@]2(C1)C(=O)N(Cc1ccc(Br)cc1)c1ccccc12
inactive: all assays above

COc1cccc([C@@H]2Oc3ccc(OC)cc3[C@H](O)[C@@H]2O)c1
inactive: all assays above

CC(CCC(=O)OC[C@H]1O[C@H](C#Cc2ccccc2)C=C[C@H]1Oc1ccc(C)cc1)=NOC[C@@H](O)COCc1ccco1
inactive: all assays above

CCCCS(=O)(=O)N1CCc2nc(-c3ccccc3)c3c(c2C1)CO[C@@H](C)C3
inactive: all assays above

COc1cccc2c1[C@H](C=Cc1ccccc1)[C@@H]([C@H](O)CO)OC2
inactive: all assays above

CC#CCN1C(=O)N(C)C(c2ccccc2)C(C(=O)OC)=C1C (configuration not stated)
inactive: all assays above

COC(=O)N[C@@H](c1ccccc1)[C@]1(C(C)=O)CCCC1=O
inactive: all assays above

COC(=O)CC=C[C@@H](C)[C@H](OC)c1c(Br)ccc2c1OCO2
inactive: all assays above

C(=Cc1nc(-c2ccccc2)oc1Nc1ccc2ccccc2c1)c1ccccc1
inactive: all assays above

CCN1C(=O)NC(c2cccc(C(F)(F)F)c2)C(C(C)=O)=C1C (configuration not stated)
inactive: all assays above

CCN1C(=O)NC(c2cccc(F)c2)C(C(=O)OC)=C1C (configuration not stated)
inactive: all assays above

COC(=O)N[C@H](C(C(=O)OC)=C(C)NCc1ccccc1)c1cccs1
inactive: all assays above

CC(C)=CCn1cnc2c1C(NOCc1ccccc1)=NCN2
inactive: all assays above

c1ccc(-c2nc(-c3ccccc3)c(NC3CCCCC3)o2)cc1
inactive: all assays above

Cc1ccc(O[C@@H]2[C@H](O)CO[C@H]2C=CC#Cc2ccc(C(C)(C)C)cc2)cc1
inactive: all assays above

COCCN1C(=O)NC(c2ccco2)C(C(=O)OC)=C1C (configuration not stated)
inactive: all assays above

COC(=O)N[C@H](C(C(=O)OC)=C(C)NCc1ccccc1)c1ccc(Cl)cc1
inactive: all assays above

CCN1C(=NCCc2cccnc2)N[C@H](CCc2ccccc2)[C@H](C(=O)OC)[C@H]1C
inactive: all assays above
